According to PubChem BioAssay AID1159580 (chemical genetic matrix, 2015):
Values joined by “and” are separate entries in the source; they are usually repeats but may differ in a detail not shown here. Equal values may be shown once. About 2,000 (36%) of roughly 5,500 compounds were called active. Inconclusive results (about 18%) are left out. Cut-off read from the data, not from the text of the source: active = normalized growth mostly below about 0.91 (no sharp cut-off); inconclusive = no clear call, values can overlap the other calls; inactive = mostly above about 0.92. Some of the results follow.

Assay: chemical genetic growth profiling, strain panel (AID 1159580);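 note: tested at 20 µM; growth read once vehicle control cultures reached saturation at 30 °C; 1 = growth at the plate median or of vehicle wells; lower values mean less growth of the strain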
Conditions: growth OD

Measured: normalized growth

O=C(O)c1cc(=O)c2ccccc2[nH]1
inactive: S. cerevisiae deletion strains, locus YJR075W, strain HOC1, hits give low values 0.999 | S. cerevisiae deletion strains, locus YKL009W, strain mrt4, hits give low values 1.01 | S. cerevisiae deletion strains, locus YKL068W, hits give low values 0.991 | S. cerevisiae deletion strains, locus YKL085W, strain MDH1 (second series), hits give low values 0.998 | S. cerevisiae deletion strains, locus YKL085W, strain MDH1, hits give low values 0.998 | S. cerevisiae deletion strains, locus YKL160W, strain elf1, hits give low values 0.993 | S. cerevisiae deletion strains, locus YKL190W, strain CNB1, hits give low values 1 | S. cerevisiae deletion strains, locus YKR001C, strain vps1, hits give low values 1.01 | S. cerevisiae deletion strains, locus YKR026C, strain gcn3, hits give low values 0.98 | S. cerevisiae deletion strains, locus YKR091W, strain srl3, hits give low values 0.993 | S. cerevisiae deletion strains, locus YLL001W, strain dnm1, hits give low values 0.991 | S. cerevisiae deletion strains, locus YLL026W, hits give low values 0.994 | S. cerevisiae deletion strains, locus YLL041C, strain sdh2, hits give low values 0.98 | S. cerevisiae deletion strains, locus YLR027C, strain aat2, hits give low values 0.989 | S. cerevisiae deletion strains, locus YLR039C, strain RIC1, hits give low values 1.01 | S. cerevisiae deletion strains, locus YLR058C, strain SHM2, hits give low values 0.972 | S. cerevisiae deletion strains, locus YLR102C, strain apc9, hits give low values 1 | S. cerevisiae deletion strains, locus YLR113W, strain HOG1, hits give low values 1.01 | S. cerevisiae deletion strains, locus YLR221C, strain rsa3, hits give low values 0.973 | S. cerevisiae deletion strains, locus YLR258W, strain gsy2, hits give low values 0.98 | S. cerevisiae deletion strains, locus YLR262C, strain YPT6 (second series), hits give low values 1.04 | S. cerevisiae deletion strains, locus YLR262C, strain YPT6, hits give low values 1 | S. cerevisiae deletion strains, locus YLR268W, strain sec22, hits give low values 1.01 | S. cerevisiae deletion strains, locus YLR320W, strain mms22, hits give low values 0.977 | S. cerevisiae deletion strains, locus YLR330W, strain CHS5, hits give low values 0.989 | S. cerevisiae deletion strains, locus YLR342W, strain FKS1 (second series), hits give low values 1.01 | S. cerevisiae deletion strains, locus YLR342W, strain FKS1, hits give low values 0.986 | S. cerevisiae deletion strains, locus YLR357W, strain rsc2, hits give low values 0.936 | S. cerevisiae deletion strains, locus YLR370C, strain arc18, hits give low values 0.987 | S. cerevisiae deletion strains, locus YLR371W, strain rom2, hits give low values 0.986 | S. cerevisiae deletion strains, locus YLR384C, strain iki3, hits give low values 0.942 | S. cerevisiae deletion strains, locus YLR418C, strain cdc73, hits give low values 1.05 | S. cerevisiae deletion strains, locus YML016C, strain PPZ1, hits give low values 0.984 | S. cerevisiae deletion strains, locus YML032C, strain rad52, hits give low values 0.976 | S. cerevisiae deletion strains, locus YML120C, strain ndi1, hits give low values 0.99 | S. cerevisiae deletion strains, locus YML124C, strain tub3, hits give low values 0.992 | S. cerevisiae deletion strains, locus YMR058W, strain fet3, hits give low values 0.99 | S. cerevisiae deletion strains, locus YMR078C, strain ctf18, hits give low values 0.984 | S. cerevisiae deletion strains, locus YMR125W, strain sto1, hits give low values 0.972 | S. cerevisiae deletion strains, locus YMR129W, hits give low values 1 | S. cerevisiae deletion strains, locus YMR205C, strain PFK2, hits give low values 0.986 | S. cerevisiae deletion strains, locus YMR223W, strain ubp8, hits give low values 0.985 | S. cerevisiae deletion strains, locus YMR231W, strain pep5, hits give low values 0.973 | S. cerevisiae deletion strains, locus YMR263W, strain SAP30, hits give low values 0.988 and 0.996 | S. cerevisiae deletion strains, locus YMR307W, strain GAS1, hits give low values 1.09 | S. cerevisiae deletion strains, locus YNL067W, strain RPL9B, hits give low values 0.998 | S. cerevisiae deletion strains, locus YNL071W, strain lat1, hits give low values 1.01 | S. cerevisiae deletion strains, locus YNL128W, strain TEP1, hits give low values 0.963 | S. cerevisiae deletion strains, locus YNL153C, strain GIM3, hits give low values 1 and 1.01 | S. cerevisiae deletion strains, locus YNL175C, strain NOP13, hits give low values 0.978 | S. cerevisiae deletion strains, locus YNL183C, strain NPR1, hits give low values 0.893 | S. cerevisiae deletion strains, locus YNL197C, strain WHI3, hits give low values 0.981 | S. cerevisiae deletion strains, locus YNL209W, strain ssb2, hits give low values 0.989 | S. cerevisiae deletion strains, locus YNL224C, strain SQS1, hits give low values 0.989 | S. cerevisiae deletion strains, locus YNL233W, strain BNI4, hits give low values 0.993 | S. cerevisiae deletion strains, locus YNL248C, strain rpa49, hits give low values 0.987 | S. cerevisiae deletion strains, locus YNL250W, strain rad50, hits give low values 0.976 | S. cerevisiae deletion strains, locus YNL271C, strain bni1, hits give low values 0.997 | S. cerevisiae deletion strains, locus YNL298W, strain CLA4, hits give low values 1 | S. cerevisiae deletion strains, locus YNL307C, strain MCK1, hits give low values 0.998 | S. cerevisiae deletion strains, locus YNL322C, strain KRE1 (second series), hits give low values 0.975 | S. cerevisiae deletion strains, locus YNL322C, strain KRE1, hits give low values 0.991 and 1 | S. cerevisiae deletion strains, locus YNR049C, strain mso1, hits give low values 0.983 | S. cerevisiae deletion strains, locus YNR052C, strain pop2, hits give low values 1 | S. cerevisiae deletion strains, locus YOL006C, strain TOP1, hits give low values 1 | S. cerevisiae deletion strains, locus YOL012C, strain htz1 1.51 | S. cerevisiae deletion strains, locus YOL147C, strain pex11, hits give low values 0.999 | S. cerevisiae deletion strains, locus YOR001W, strain rrp6, hits give low values 0.954 | S. cerevisiae deletion strains, locus YOR061W, strain CKA2, hits give low values 0.969 | S. cerevisiae deletion strains, locus YOR069W, strain VPS5, hits give low values 0.995 | S. cerevisiae deletion strains, locus YOR070C, strain gyp1, hits give low values 0.995 | S. cerevisiae deletion strains, locus YOR080W, strain dia2, hits give low values 0.974 | S. cerevisiae deletion strains, locus YOR083W, strain WHI5 (second series), hits give low values 1.02 | S. cerevisiae deletion strains, locus YOR083W, strain WHI5, hits give low values 0.999 | S. cerevisiae deletion strains, locus YOR106W, strain vam3, hits give low values 1.01 | S. cerevisiae deletion strains, locus YOR136W, strain idh2, hits give low values 0.99 | S. cerevisiae deletion strains, locus YOR144C, strain elg1, hits give low values 0.994 | S. cerevisiae deletion strains, locus YOR184W, strain ser1, hits give low values 0.994 | S. cerevisiae deletion strains, locus YOR231W, strain MKK1, hits give low values 0.988 | S. cerevisiae deletion strains, locus YOR265W, strain rbl2, hits give low values 1 | S. cerevisiae deletion strains, locus YOR270C, strain vph1, hits give low values 1 | S. cerevisiae deletion strains, locus YOR290C, strain snf2, hits give low values 0.986 | S. cerevisiae deletion strains, locus YOR316C, strain cot1, hits give low values 0.983 | S. cerevisiae deletion strains, locus YPL051W, strain arl3, hits give low values 0.997 | S. cerevisiae deletion strains, locus YPL055C, strain LGE1, hits give low values 0.976 and 1.01 | S. cerevisiae deletion strains, locus YPL078C, strain atp4, hits give low values 0.987 | S. cerevisiae deletion strains, locus YPL106C, strain sse1, hits give low values 0.972 | S. cerevisiae deletion strains, locus YPL240C, strain hsp82, hits give low values 0.982 | S. cerevisiae deletion strains, locus YPL241C, strain CIN2, hits give low values 0.996 | S. cerevisiae deletion strains, locus YPL256C, strain CLN2, hits give low values 0.954 | S. cerevisiae deletion strains, locus YPR119W, strain clb2, hits give low values 0.99 | S. cerevisiae deletion strains, locus YPR141C, strain kar3, hits give low values 0.977 | S. cerevisiae deletion strains, locus YPR163C, strain tif3, hits give low values 0.997 | S. cerevisiae deletion strains, locus YPR167C, strain met16, hits give low values 0.997 | S. cerevisiae deletion strains, strain wtn01, hits give low values 0.992 | S. cerevisiae strains, strain wild type, hits give low values 0.992
